RGS8-Gao reg – modulates binding of RGS8 to human Galphao; actives 0.34% (n = 220,000); AID 1423; response (percent of control binding), % at 10 µM; multiplexed bead flow cytometry; actives lie on both sides; in the data active = response below about 60% or above about 140%; inactive = in between;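 note: Galphao activated as the GDP aluminium fluoride complex binding bead-coupled RGS8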
RGS16-Gao HTS – RGS16-Galphao interaction regulator (human); O15492+P09471; bead-based flow cytometry RGS16-Galphao binding, fluorescence; actives lie on both sides; binding response (% of control), % at 10 µM; actives 0.38% (n = 220,000); AID 1441;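 note: Galphao activated by GDP with aluminum fluoride before binding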
Target sequence (O15492 whole entry, looked up): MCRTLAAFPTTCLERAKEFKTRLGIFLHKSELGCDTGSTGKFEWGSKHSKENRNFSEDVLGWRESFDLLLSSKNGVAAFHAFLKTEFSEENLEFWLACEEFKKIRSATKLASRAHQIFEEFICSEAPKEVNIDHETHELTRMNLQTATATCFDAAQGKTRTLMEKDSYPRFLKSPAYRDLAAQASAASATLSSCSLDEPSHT
Target sequence (P09471 whole entry, looked up): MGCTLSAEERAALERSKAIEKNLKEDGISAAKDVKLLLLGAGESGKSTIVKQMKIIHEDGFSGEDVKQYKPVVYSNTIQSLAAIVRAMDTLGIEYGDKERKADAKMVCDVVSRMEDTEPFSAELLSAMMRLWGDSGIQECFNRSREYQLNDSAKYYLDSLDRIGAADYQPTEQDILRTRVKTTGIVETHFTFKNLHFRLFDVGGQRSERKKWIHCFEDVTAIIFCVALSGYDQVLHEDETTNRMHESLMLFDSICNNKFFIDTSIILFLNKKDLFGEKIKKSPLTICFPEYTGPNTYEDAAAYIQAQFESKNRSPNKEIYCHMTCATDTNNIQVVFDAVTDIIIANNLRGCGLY
GSH bead fluor – compound fluoresces at 488/530 nm on GSH beads; GSH beads flow cytometry, compound fluorescence 488/530 nm; hits give high values; fluorescence (KMESF) at 10 µM; actives 0.25% (n = 190,000); in the data active = fluorescence above about 89;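 note: glutathione beads carrying GST-tagged Bcl family fusion proteins plus one bare bead set; values are compound well signal with DMSO vehicle wells as background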
RGS4-Gao reg – modulates binding of RGS4 to human Galphao; actives 0.33% (n = 220,000); Multiplexed bead flow cytometry; actives lie on both sides; binding response (% of control), % at 10 µM; in the data active = binding response below about 49% or above about 150%; inactive = in between;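 note: fluorescent Galphao activated with aluminum fluoride binding bead-coupled RGS4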
Avidin bead fluor – avidin bead compound fluorescence profile | Avidin beads, compound fluorescence 488/530 nm, flow cytometry; hits give high values | fluorescence (KMESF) at 10 µM | actives 0.38% (n = 220,000) | AID 1775; in the data active = fluorescence above about 47
RGS7-Gao reg – human RGS7-Galphao interaction regulation | binding response (% of control), % at 10 µM | P09471 | actives 0.35% (n = 220,000) | Multiplexed bead flow cytometry, RGS7-Galphao binding; actives lie on both sides; in the data active = binding response below about 49% or above about 150%; inconclusive = no clear call, values can overlap the other calls; inactive = in between;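 note: fluorescent Galphao held in activated GDP-AlF4 state binding bead-coupled RGS7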
RGS4-Gao HTS – RGS4-Galphao interaction regulator (human); RGS4–Galpha-o binding response, % at 10 µM; actives 99% (n = 1,600); AID 1504; multiplexed bead flow cytometry, RGS–Galpha-o binding; shares compounds with RGS16-Gao HTS;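 note: fluorescently labeled Galpha-o bound to GDP with aluminium fluoride binding biotinylated RGS beads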
Target sequence (P09471 whole entry, looked up): as above
Target sequence (P49798 whole entry, looked up): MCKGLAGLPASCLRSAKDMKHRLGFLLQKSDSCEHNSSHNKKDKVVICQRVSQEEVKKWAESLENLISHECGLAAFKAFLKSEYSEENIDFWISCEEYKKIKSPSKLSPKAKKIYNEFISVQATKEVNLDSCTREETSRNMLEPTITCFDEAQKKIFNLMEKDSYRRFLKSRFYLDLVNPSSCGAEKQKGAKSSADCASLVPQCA
Avidin counter – biotin-avidin bead binding disruption counter-screen. shares compounds with RGS16-Gao HTS. streptavidin beads, fluorescein-biotin binding, flow cytometry. inhibition, % at 10 µM. 1,700 tested, under 10 active;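 active = inhibition above 50%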;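 note: median green fluorescence of gated singlet beads compared with DMSO control wells; 0% = DMSO wells and 100% = complete loss of bead fluorescence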
RGS8-Gao confirm – confirmation of regulators of human RGS8-Galphao interaction; shares compounds with RGS16-Gao HTS; bead-based flow cytometry RGS8-Galphao binding, fluorescence; actives lie on both sides; binding response (% of control), % at 10 µM; actives 3% (n = 1,700); AID 1836; in the data active = binding response below about 72% or above about 130%; inactive = in between;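 note: Galphao activated as GDP AlF4 complex before binding bead RGS8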
RGS7-Gao single – confirmation of regulators of human RGS7-Galphao interaction; shares compounds with RGS16-Gao HTS; bead-based flow cytometry RGS7-Galphao binding; actives lie on both sides; response (percent of control binding), % at 10 µM; actives 7.8% (n = 1,700); in the data active = response below about 75% or above about 130%; inactive = in between;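 note: fluorescent Galphao activated with GDP and aluminum fluoride binding bead-coupled RGS7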
RGS16-Gao conf – RGS16-Galphao interaction regulation, single point confirmation; shares compounds with RGS16-Gao HTS; bead-based flow cytometry, RGS16-Galphao binding; actives lie on both sides; response (% of control binding), % at 10 µM; actives 4% (n = 1,700); AID 1838; in the data active = response below about 74% or above about 130%; inactive = in between;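 note: Galphao activated as the GDP aluminium fluoride complex binding bead-coupled RGS16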
RGS4-Gao single – RGS4-Galphao interaction regulation, single point confirmation; AID 1840; shares compounds with RGS16-Gao HTS; actives 4% (n = 1,700); binding response (% of control), % at 10 µM; RGS4-Galphao binding, multiplexed bead flow cytometry; actives lie on both sides; in the data active = binding response below about 74% or above about 130%; inactive = in between
RGS19-Gao conf – confirmation of regulators of human RGS19-Galphao interaction. shares compounds with RGS16-Gao HTS. bead-based flow cytometry RGS19-Galphao binding; actives lie on both sides. actives 5% (n = 1,700). response (percent of control binding), % at 10 µM; in the data active = response below about 50% or above about 160%; inactive = in between;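 note: 100% = no compound control and 0% = blank background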
An asterisk follows results filed as active; i = inactive; ? = inconclusive; . = no result shown; [ ] = remark or other dose. Rows were chosen to be rich in hits. Some 1.2% of all compounds tested hit in one or more screens of this group. Unless noted, the rule behind the calls is not given here.

SMILES | RGS8-Gao reg | RGS16-Gao HTS | GSH bead fluor | RGS4-Gao reg | Avidin bead fluor | RGS7-Gao reg | RGS4-Gao HTS | Avidin counter | RGS8-Gao confirm | RGS7-Gao single | RGS16-Gao conf | RGS4-Gao single | RGS19-Gao conf
Cc1ccc(Cl)c(OC(=O)c2nn(C(C)C)c(=O)c3ccccc23)c1 | 118.5 | 247.8*[activator] | 14 | 101.4 | 12 | 100.7 | 101.4* | 2.0 | 102.8 | 102.8 | 103.3 | 104.7 | 91.6
COc1ccc(OCC(=O)Nc2ccccc2OC)cc1 | 153.1*[activator] | 422.1 | 5 | 116.3 | 5 | 110.6 | 116.3* | -1.2 | 110.2 | 117.4 | 110.4 | 111.0 | 104.6
COc1ccc(-n2c3c(cc(C(=O)NNc4ccccc4)c2=O)C(=O)CC(C)(C)C3)cc1 | 58.6* | 43.4 | 13 | 47.3* | 7 | 47.3* | . | -2.9 | 95.2 | 87.2 | 92.5 | 90.1 | 69.2
Cc1nc2c(cc1C#N)C(=O)c1ccccc1-2 | 73.8 | 17.9* | 6 | 86.1 | 1 | 85.1 | 86.1* | -0.9 | 98.3 | 99.1 | 99.3 | 99.0 | 96.8
COc1cc(C(=O)NNC(=O)c2ccc(NC(C)=O)cc2)cc(OC)c1OC | 14.5* | 11.4* | 8 | 22.8* | 1 | 16.8* | . | -1.1 | 107.5 | 209.9*[activator] | 131.7*[activator] | 165.1*[activator] | 255.1*[activator]
C=CCNC(=O)NC(=O)COC(=O)c1nc2nccc(C)n2n1 | 96.2 | 93.9 | 14 | 97.0 | 9 | 102.6 | . | . | . | . | . | . | .
O=C(CSc1ncn[nH]1)c1cc2ccccc2o1 | 111.9 | 219.4*[activator] | 22 | 265.4*[activator] | 33 | 243.0*[activator] | . | -0.7 | 98.2 | 99.9 | 96.1 | 96.0 | 70.2
CC1CC1C(=O)OCC(=O)Nc1ccc2[nH]c(=O)[nH]c2c1 (stereo unspecified) | 98.8 | 98.9 | 15 | 96.5 | 10 | 84.8 | . | . | . | . | . | . | .
CCCCN(C(=O)c1cccc2c(=O)c(C)c(-c3ccccc3)oc12)c1ccccc1 | 101.5 | 103.5 | 7 | 100.4 | 3 | 98.1 | . | . | . | . | . | . | .
O/N=C/c1cccnc1Sc1ccccc1 | 162.5*[activator] | 179.9*[activator] | 11 | 152.4*[activator] | 24 | 157.3*[activator] | . | -0.2 | 101.9 | 99.5 | 101.3 | 99.2 | 105.7
O=C(Nc1ccc(Cl)cc1)Nc1cc([N+](=O)[O-])ccc1F | 101.1 | 102.8 | 9 | 98.0 | 4 | 98.2 | . | . | . | . | . | . | .
COc1cccc(N2CCN(CC(=O)NCc3cccs3)CC2)c1 | . | . | 18 | . | . | . | . | 0.1 | 101.6 | 99.5 | 100.4 | 99.5 | 99.5
CCCCOc1ccc(Cc2cnc(N)nc2N)cc1 | 98.7 | 99.8 | . | 99.8 | 6 | ? | . | . | . | . | . | . | .
COc1ccc(Nc2ccc(S(=O)(=O)N3CCCCCC3)cc2[N+](=O)[O-])cc1 | 102.7 | 106.7 | 9 | 104.5 | 7 | . | . | 2.5 | 90.1 | 88.0 | 88.8 | 91.4 | 78.0
COCCNC(=O)c1ccc(C(=O)NCCOC)s1 | . | . | 36 | 233.3*[activator] | . | . | . | 2.6 | 100.3 | 98.4 | 98.6 | 98.9 | 90.1
Cc1cc(C)n(C(N)=NC(=O)c2ccc([N+](=O)[O-])cc2)n1 | 53.8* | 35.7 | . | 34.9* | 1 | ? | . | 0.7 | 99.2 | 95.3 | 98.7 | 98.3 | 98.4
O=C(Cn1cncn1)N/N=C/c1cccc2ccccc12 | 79.2 | 45.2 | 21 | 92.3 | 3 | 98.8 | . | . | . | . | . | . | .
CC1=C(C(=O)OC(C)C)C(c2cccc(F)c2)N2C(=O)C(C)SC2=N1 (stereo unspecified) | . | . | 20 | . | . | . | . | 0.4 | 101.2 | 98.4 | 98.9 | 99.8 | 89.7
CC(=O)c1ccc(NC(=O)Nc2ccc(Br)cc2C)cc1 | 87.5 | 183.9*[activator] | 20 | 204.1*[activator] | 76* | 216.5*[activator] | . | 0.4 | 97.8 | 94.6 | 100.0 | 98.6 | 87.1
Cc1ccc(CSc2ncccc2C(=O)O)cc1 | 95.3 | 96.8 | 11 | 103.7 | 14 | 99.5 | . | . | . | . | . | . | .
CCOc1ccc(NC(=O)NNC(=O)c2ccc(CC)s2)cc1 | 101.5 | 102.3 | 25 | 99.0 | 9 | 98.6 | . | . | . | . | . | . | .
O=C(COC(=O)/C=C/c1ccccc1)NCc1ccccc1Cl | 103.3 | 105.7 | 17 | 101.5 | 25 | 104.2 | . | . | . | . | . | . | .
O=C(CSc1ccccc1)NCCSCc1ccccc1 | 101.8 | 107.6 | 11 | 102.6 | 15 | 98.3 | . | . | . | . | . | . | .
COc1ccc(N2CCN(CC(=O)NCc3ccccc3)CC2)cc1 | 98.8 | 100.9 | 18 | 98.3 | 9 | 101.6 | . | . | . | . | . | . | .
CCOC(=O)C1CCN(S(=O)(=O)Cc2ccccc2)CC1 | 101.9 | 104.0 | 23 | 101.5 | 36 | 100.8 | . | . | . | . | . | . | .
SMILES | RGS8-Gao reg | RGS16-Gao HTS | GSH bead fluor | RGS4-Gao reg | Avidin bead fluor | RGS7-Gao reg | RGS4-Gao HTS | Avidin counter | RGS8-Gao confirm | RGS7-Gao single | RGS16-Gao conf | RGS4-Gao single | RGS19-Gao conf
CCOC(=O)c1nc(C)nc(Sc2n[nH]c(-c3ccc(C(C)(C)C)cc3)n2)c1C | 98.1 | 107.3 | . | 100.5 | 5 | ? | . | . | . | . | . | . | .
COc1cccc2c1NC(C(=O)O)C1CC=CC21 (stereo unspecified) | 54.1* | 63.3 | 6 | 69.9 | 6 | 36.2* | 69.9* | 0.1 | 100.4 | 76.0 | 96.4 | 89.3 | 94.4
OCCC1CN(Cc2ccon2)CCN1CCc1ccccc1 (stereo unspecified) | 99.3 | 98.0 | 12 | 97.2 | 1 | 101.0 | . | . | . | . | . | . | .
COc1ccccc1NC(=O)C1=C(C)NC(=O)NC1c1ccccc1F (stereo unspecified) | 97.8 | 101.6 | 21 | 99.1 | 13 | 104.2 | . | . | . | . | . | . | .
CC1CCC(NC(=O)CN(C)S(=O)(=O)c2cccc3cccnc23)CC1 (stereo unspecified) | 32.7* | 19.5* | . | 26.4* | 1 | ? | . | 1.3 | 101.0 | 100.8 | 98.8 | 99.6 | 105.5
CC(=O)N=c1sc2ccccc2n1C | 99.9 | 100.7 | 28 | 100.1 | 32 | 101.5 | . | . | . | . | . | . | .
CCOC(=O)C1C(C(=O)NN)C1C(=O)Nc1ccccc1 (stereo unspecified) | 101.6 | 100.8 | 14 | 101.2 | 12 | 102.9 | . | . | . | . | . | . | .
Cc1nn(-c2ccccc2)c(C)c1/C=N\N1CCN(c2ccc(Cl)cc2)CC1 | . | . | 17 | . | . | . | . | 0.3 | 99.1 | 100.9 | 102.4 | 102.3 | 91.0
